Calls of active or inactive are those of the source.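 The calls were made as follows, unless noted: active = fluorescence slope higher than the sample average by over 3 SD (cut at about -0.22 in these data, passing the limit was not always enough); inactive = the rest.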

In general, inhibition refers to the relative decrease from the control value, in per cent.

The nature of test [1]: inhibitors of TNFa-induced NFkB p65 translocation, primary screen, imaging, HUVEC, MLSMR starter and 10KST1 sets (AID 438;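 active = inhibition above 20% together with a positive visual image hit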;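 also: compound added about 3h40 before a 20 min TNFalpha stimulation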;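 as to inhibition: signal is the nuclear over cytoplasmic p65 intensity ratio per well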). The conditions noted are these: HUVEC TNFa-induced p65 nuclear translocation; cell count: measured here: nuclei count (cytotoxicity indicator), at 2.08 µM; inhibition: at 2 µM, stronger effect = higher value, 0% TNFa-plus-vehicle, 100% no-TNFa wells.
Test [2] can be described thus: reduction of polyQ htt aggregates in cells – imaging, exon1htt(103Q)mCFP cells, high-content imaging, primary screen (AID 483;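 active = visual image review flags a hit and inhibition of aggregation exceeds 20%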;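 also: compound exposure lasted 3 days before fixation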;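 as to nuclei count: percent of the per-plate median nuclei count of sample wells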). The conditions noted are these: exon1htt(103Q)mCFP cell line, aggregate imaging, at 2 µM; inhibition of aggregation: stronger effect = higher value; nuclei count: measured here: cell count, toxicity.
Test [3] is described as follows: endothelial E-selectin expression blockers – imaging, HUVEC, immunofluorescence, MLSMR starter and 10KST1 sets, primary screen (AID 487;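 active = visually confirmed hit in the image check and inhibition above 20%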;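 as to inhibition: signal is fraction of cell area covered by stained E-selectin grains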;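 as to nuclei count: 100% = median nuclei count of all wells on the same plate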). As to conditions: HUVEC TNFalpha-induced E-selectin immunofluorescence imaging, at 2 µM; inhibition: stronger effect = higher value; nuclei count: measured here: cell number, toxicity.
Test [4] has as its target Voltage-gated potassium channel subunit beta-2 (Rattus norvegicus) (UniProt P62483). Put plainly: inhibitors of rat Kvbeta2 reductase activity – biochemical, NADPH fluorescence, primary screen (AID 622).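 Also: slope of raw intensity against log time taken from 70 to 1610 s.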 The conditions noted are these: recombinant KvBeta, 4-cyanobenzaldehyde reduction, at 10 µM, stronger effect = higher value.
Test [5] shares this target. Put plainly: enhancers of rat Kvbeta2 NADPH turnover – biochemical, NADPH fluorescence, primary screen (AID 623;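 active = NADPH fluorescence slope more negative than the mean of all samples by about 3 SD, 99.7% confidence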;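 also: fluorescence intensity change per second fitted from 20 to 320 s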). As to conditions: Recombinant KvBeta, NADPH fluorescence decrease slope, 10 min; at 10 µM; stronger effect = lower value.
Test [6] addresses Alpha-2C adrenergic receptor (Homo sapiens) (UniProt P18825). Put plainly: compounds altering alpha2C-coupled GIRK flux – cell-based, HEK293 alpha2C/GIRK1/2, thallium flux, primary screen (AID 624;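 active = fluorescence slope after compound addition differing from the mean of all screened samples at 99.7% confidence, in either direction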;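 also: slope of fluorescence ratio to pre-addition baseline per second over 15 to 24 s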). As to conditions: thallium flux BTC fluorescence, at 10 µM, actives lie on both sides.
Test [7] can be described thus: blockers of RIG-like receptor reporter activation – cell-based, Sendai virus stimulus, luciferase, 10K MLSCN set, TLR/RLR signaling modifier project, primary screen (AID 602276;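 active = inhibition at or above 50% at 10 µM; inactive = inhibition below 50%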;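 also: firefly luciferase from ISG56 promoter only with Renilla not read in this screen; 0% = Sendai virus plus DMSO and 100% = medium plus DMSO without virus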). The conditions noted are these: HEK293 RL24 IRF3 luciferase reporter, at 10 µM, stronger effect = higher value. For orientation: A reporter such as luciferase makes a cellular process visible.
A short description of test [8]: TLR3 IRF3 reporter activation blockers – cell-based, poly I:C stimulus, luciferase, 10K MLSCN set, primary screen (AID 602277;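 active = inhibition of the reporter signal at or above 50%; inactive = inhibition below 50%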). The conditions noted are these: HEK293-TLR3 RL24 IRF3 luciferase reporter, at 10 µM, stronger effect = higher value.

Chain of Voltage-gated potassium channel subunit beta-2 (Rattus norvegicus) (P62483 whole entry, looked up): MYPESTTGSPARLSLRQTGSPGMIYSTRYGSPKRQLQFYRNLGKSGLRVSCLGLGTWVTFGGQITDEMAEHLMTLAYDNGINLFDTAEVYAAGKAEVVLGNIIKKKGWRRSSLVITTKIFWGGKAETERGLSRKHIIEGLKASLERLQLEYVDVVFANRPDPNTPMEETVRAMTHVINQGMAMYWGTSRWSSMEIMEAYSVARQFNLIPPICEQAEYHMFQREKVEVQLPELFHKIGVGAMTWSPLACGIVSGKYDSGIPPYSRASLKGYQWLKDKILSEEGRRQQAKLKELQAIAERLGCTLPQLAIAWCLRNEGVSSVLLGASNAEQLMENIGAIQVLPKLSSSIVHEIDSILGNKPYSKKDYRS
Chain of Alpha-2C adrenergic receptor (Homo sapiens) (P18825 whole entry, looked up): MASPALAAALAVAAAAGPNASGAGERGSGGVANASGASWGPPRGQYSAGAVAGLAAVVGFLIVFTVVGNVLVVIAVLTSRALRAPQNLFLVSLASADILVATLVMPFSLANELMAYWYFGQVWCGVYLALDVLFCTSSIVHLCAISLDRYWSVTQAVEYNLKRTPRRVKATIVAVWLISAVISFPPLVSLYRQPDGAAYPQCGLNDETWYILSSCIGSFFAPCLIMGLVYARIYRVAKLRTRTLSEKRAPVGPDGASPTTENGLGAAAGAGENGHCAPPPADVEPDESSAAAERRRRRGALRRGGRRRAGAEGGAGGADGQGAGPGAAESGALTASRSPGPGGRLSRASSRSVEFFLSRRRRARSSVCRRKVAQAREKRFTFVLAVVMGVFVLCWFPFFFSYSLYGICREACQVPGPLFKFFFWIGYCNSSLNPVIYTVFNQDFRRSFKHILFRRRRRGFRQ

Regarding `CCOc1cc2oc(=O)c3c(c2cc1Cl)CCC3`, in test [1], the cell count turned out to be 400. For the same compound, the inhibition is -2.6% (inactive) in test [1], -24.1% (inactive) in test [3], -5.28% (inactive) in test [7] and -30.2% (inactive) in test [8]. Also, in test [2], the inhibition of aggregation is 5.2% (inactive). Moreover, the nuclei count in test [2] came out at 104%; in test [3] it was 106%. Also, in test [4], the fluorescence slope was -0.482 (inactive). The NADPH fluorescence slope in test [5] is 1.7e-05 (inactive). The slope in test [6] is 0.00626 (inactive).
On to `CCOc1ccc(N(CC(=O)NC2CCCC2)S(=O)(=O)c2c(C)[nH]c(=O)[nH]c2=O)cc1`, for which the cell count in test [1] was determined as 552. In addition, the inhibition was 14% (inactive) in test [1], -159% (inactive) in test [3], 4.96% (inactive) in test [7] and 15.6% (inactive) in test [8]. In addition, the inhibition of aggregation in test [2] is 15.7% (inactive). In addition, the figures for the nuclei count in test [2] and in test [3] were 107% and 132%, respectively. In addition, the fluorescence slope in test [4] was -0.518 (inactive). For the same compound, in test [5], the NADPH fluorescence slope is -5.9e-05 (inactive). For the same compound, in test [6], the slope is 0.00723 (inactive).
`CS(=O)(=O)N1CCCC(C(=O)NCCCN2CCc3ccccc3C2)C1` (centres undefined): the cell count in test [1] is 228. The inhibition was 3.4% (inactive) in test [1], 35.8% (inactive) in test [3], -8.77% (inactive) in test [7] and 5.97% (inactive) in test [8]. For the same compound, the inhibition of aggregation in test [2] was 10.5% (inactive). Moreover, the nuclei count in test [2] amounted to 83.5%; in test [3], 83.4%. For the same compound, in test [4], the fluorescence slope is -0.54 (inactive). The NADPH fluorescence slope in test [5] is -1.5e-05 (inactive). The slope in test [6] is 0.00591 (inactive).
For `COc1ccc(NC(=O)C23CCC(C)(C(=O)C2)C3(C)C)cc1` (centres undefined), the cell count in test [1] was 606. Moreover, the inhibition in test [1] was -7.7% (inactive); in test [3], -111% (inactive); in test [7], 12.6% (inactive); in test [8], 17.8% (inactive). Further, in test [2], the inhibition of aggregation was -15.6% (inactive). Besides, the nuclei count came out at 103% in test [2] and 108% in test [3]. Moreover, in test [4], the fluorescence slope is -0.6 (inactive). In test [5], the NADPH fluorescence slope was 6.7e-07 (inactive). Further, the slope in test [6] is 0.00539 (inactive).
In the case of `CS(=O)(=O)N(CC(=O)Nc1cccc(F)c1)Cc1ccccc1`, the cell count in test [1] stood at 381. For the same compound, the inhibition was -0.2% (inactive) in test [1], -19.3% (inactive) in test [3], 5.19% (inactive) in test [7] and 30.7% (inactive) in test [8]. The inhibition of aggregation in test [2] is 2.5% (inactive). Further, the nuclei count in test [2] is 107%; in test [3], 106%. Besides, the fluorescence slope in test [4] was -0.467 (inactive). In test [5], the NADPH fluorescence slope was -3.7e-05 (inactive). The slope in test [6] was 0.00637 (inactive).
For the compound `COc1ccc(Cc2nc(-c3ccc(Br)cc3)no2)cc1`, the cell count in test [1] is 366. In addition, the inhibition is 6% (inactive) in test [1], -17.5% (inactive) in test [3], -28.1% (inactive) in test [7] and -62.7% (inactive) in test [8]. The inhibition of aggregation in test [2] was -7% (inactive). The nuclei count in test [2] was 105%; in test [3], 107%. The fluorescence slope in test [4] is -0.28 (inactive). Besides, in test [5], the NADPH fluorescence slope was 2e-05 (inactive). Moreover, in test [6], the slope was 0.00781 (inactive).
Take `Cc1cc(C)cc(Nc2ncc3c(n2)CC(c2ccco2)CC3=O)c1` (centres undefined): in test [1], the cell count came to 465. Moreover, the inhibition was -18.3% (inactive) in test [1], -88% (inactive) in test [3], 14.2% (inactive) in test [7] and -2.34% (inactive) in test [8]. Besides, the inhibition of aggregation in test [2] is -14.3% (inactive). Further, the nuclei count in test [2] turned out to be 106%; in test [3], 114%. Moreover, the fluorescence slope in test [4] was -0.385 (inactive). Besides, in test [5], the NADPH fluorescence slope was -3e-05 (inactive). Moreover, the slope in test [6] was 0.00418 (inactive).
In the case of `Cn1c(=O)c2c(nc(SCC(=O)N3CCCc4ccccc43)n2C)n(C)c1=O`, in test [1], the cell count amounted to 354. Moreover, the inhibition in test [1] is -5.7% (inactive); in test [3] it was -139% (inactive); in test [7] it was -0.111% (inactive); in test [8] it was -6.19% (inactive). The inhibition of aggregation in test [2] was -9.7% (inactive). In addition, the values for the nuclei count in test [2] and in test [3] were 45.1% and 115%, respectively. In addition, in test [4], the fluorescence slope is -0.361 (inactive). The NADPH fluorescence slope in test [5] was -7.1e-05 (inactive). The slope in test [6] was 0.00482 (inactive).
On to `Cc1ccccc1-c1nc(CS(=O)(=O)CC(=O)NCc2ccccc2)c(C)o1`, for which the cell count in test [1] was 642. Besides, the inhibition in test [1] is 2.8% (inactive); in test [3] it was 16.5% (inactive); in test [7], 9.9% (inactive); in test [8] it was 24.3% (inactive). Further, in test [2], the inhibition of aggregation is -36.7% (inactive). Moreover, the nuclei count in test [2] is 75.5%; in test [3], 106%. Further, the fluorescence slope in test [4] was -0.532 (inactive). For the same compound, in test [5], the NADPH fluorescence slope is -2.1e-05 (inactive). Further, the slope in test [6] was 0.00661 (inactive).

(Values after PubChem BioAssay.)
